Laboratory results from PubChem BioAssay (NCI).
Compounds without any hit were thinned out: in the full panel of roughly 83,000, 20% have a hit.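 Negative percent growth values reflect cell death: -40 means 40% of the cells present at the start died, and -100 means all died.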 Values without a mark were called inactive. Active and inactive are the calls of the source. Rule for the calls: active = growth percent below 10; inactive = the rest.

These molecules were tested on A498 renal (assay: NCI-60 one-dose screen, 48 h (100 = growth as untreated, 0 = no growth, -100 = all killed)). Details: 10 µM unless noted.

First: COc1ccc(Cn2cc3c(c2-c2ccccc2)CCc2cnoc2-3)cc1OC
Second: CCOC(=O)c1c2c(cn1Cc1ccccc1)-c1oncc1CC2
The growth of the first is lower: 18.5% for the first, 50.5% for the second.

Going from `Cc1ccc2c(O)c(O)cc(NC(C)CCCN)c2n1` (stereo not given) to `COc1cc(N)c2nccc(C)c2c1OC`, the growth rises from 81.3% to 93.5%.

Compared with `COC(=O)/C(Br)=C/c1c[nH]c2ccc(Br)cc12`, `CCOC(=O)c1cc(C(=O)c2ccc(Br)cc2)n2cc(C)cc(C)c12` is lower in growth: 92.3% for the first, 78.4% for the second.

`C#CCCCCCCC[C@@H]1OC(=O)[C@H]([C@@H](C)CC)NC(=O)[C@@H]([C@@H](C)CC)NC(=O)CC(=O)[C@@H]1C` and `CCCCCCCCCCCCCCCC[n+]1cccc(C#N)c1` are the same in growth: 86.6% for the first, 86.6% for the second.

Compared with `COC(=O)C(C)[C@H]1CC[C@@H]2[C@]1(C)CC=C1[C@]23C=C[C@]2(C[C@@H](OC(C)=O)CC[C@]12C)C(C(=O)OC)C3C(=O)OC` (stereo not given in full), `CC(=O)OCC1O[C@@H](OC(C)=O)[C@@H](NC(=O)NS(=O)(=O)c2ccccc2)C(OC(C)=O)[C@@H]1OC(C)=O` (stereo not given in full) is lower in growth: 106% for the first, 71.9% for the second.

Going from `Cc1nc2c(nnn2-c2ccccc2)c2nc(-c3ccccc3)oc(=O)c12` to `NC(=O)c1c(Nc2ccccc2)nn2cc(-c3nc4ccccc4s3)c(N)nc12`, the growth falls from 98.6% to 92.5%.

First: CC(O)C(N)=O (stereo not given)
Second: NC(=O)CC(NC(=O)COc1ccc(Cl)cc1Cl)C(=O)O (stereo not given)
The growth of the first is higher: 103% for the first, 88% for the second.

First: CCOC(=O)c1ccc2n1CCCc1cnc(NC(C)=O)nc1-2
Second: CC(C)OC(=O)c1ccc2n1CCCc1cnc(Nc3ccccc3)nc1-2
The growth of the first is higher: 74.3% for the first, 63.5% for the second.

Going from `CCCCCCCCCCCCCCCCCC1=NCCN1CCNC(C)=O` to `CCOC(=O)c1c(C)oc2ncnc(Nc3ccc(C(=O)NCCc4ccccc4)cc3)c12`, the growth falls from 78.4% to 77.6%.

Compared with `Clc1ccc(N/N=C(/c2ccccc2)c2ccccn2)nc1`, `CC(=O)/C(=C/c1ccc(-c2ccccc2)cc1)C(=O)c1ccccc1` is higher in growth: 52.7% for the first, 96.5% for the second.

Going from `COc1ccc(-n2nnnc2-c2cn[nH]c2C(F)(F)F)cc1` to `CCOC(=O)NNc1[nH]c(-c2ccc(OC)cc2)cc1C#N`, the growth rises from 83.2% to 99.8%.

Going from `Cc1nc(NC(=O)NC2CCCCC2)sc1C(=O)NN` to `CC(=O)NNC(=O)c1sc(NC(C)=O)nc1C`, the growth falls from 118% to 100%.

Compared with `CCOC(=O)C1=C(C(F)(F)F)NC(=S)NC1CN1C(=O)c2ccccc2C1=O` (stereo not given), `Cc1c(O)c(N=Nc2ccc(C(=O)O)c(O)c2)c2ccccc2c1O` is lower in growth: 133% for the first, 86.3% for the second.

Compared with `O=C(/C=C/c1ccc(Br)cc1)c1ccccc1`, `COc1cccc2c1nc1cccc(OC)c1[n+]2[O-]` is lower in growth: 77.4% for the first, 65.4% for the second.

Going from `COc1ccc2c(c1)/C(=C/c1c(-c3cc(OC)c(OC)c(OC)c3)nc3sccn13)C(=O)N2` to `COc1cc(Cn2ccc3c2-c2oncc2CC3)cc(OC)c1`, the growth falls from 65.3% to 32.4%.

Going from `COc1cccc(Cn2cc3c(c2)-c2oncc2CC3)c1` to `COc1ccc(C2C3(C#N)C(N)=NC(=C(C#N)C#N)C23C#N)cc1OC` (stereo not given), the growth rises from 36.4% to 101%.

In the case of `COC(=O)c1ccc(C(=Nc2ccc(N(C)C(=O)CN3CCN(C)CC3)cc2)c2c(O)[nH]c3ccc(C(=O)OC)cc23)cc1`, the growth is reported as 18.2%.

With `CC(C)(C)c1ccc([I+]c2ccc(C(C)(C)C)cc2)cc1` the growth was -2.59% (active).
In the case of `COC(=O)c1ccc2[nH]c(O)c(C(=Nc3ccc(N(C)C(=O)CN4CCN(C)CC4)cc3)c3cccc(OC)c3)c2c1`, the growth is reported as -14.9% (active).
In the case of `COC(=O)c1ccc2[nH]c(O)c(C(=Nc3ccc(N(C)C(=O)CN4CCN(C)CC4)cc3)c3ccc(C)cc3)c2c1`, the growth is reported as -73.8% (active).
`Nc1nc2c(c3cnccc13)C(c1cccc(Cl)c1)Cc1cnccc1-2` (stereo not given) was tested, and the growth was -5.65% (active).
With `COc1cc2ncnc(-n3ncc4cc(NC(=O)Nc5ccc(Cl)c(Cl)c5)ccc43)c2cc1OC` the growth was -22.7% (active).
`N=C(N)c1ccc(-c2ccc(-c3ccc(F)cc3)s2)cc1` was tested, and the growth was -87.8% (active).
`CCCCCSc1ccc2nc(NC(=O)OCC)sc2c1` was tested, and the growth was -0.27% (active).

The molecules below were run on CCRF-CEM leukemia in the same assay as above. Details: 10 µM.

Going from `COc1ccc(Cn2cc3c(c2-c2ccccc2)CCc2cnoc2-3)cc1OC` to `CCOC(=O)c1c2c(cn1Cc1ccccc1)-c1oncc1CC2`, the growth rises from 17.1% to 96%.

Going from `Cc1ccc2c(O)c(O)cc(NC(C)CCCN)c2n1` (stereo not given) to `CCCCCSc1ccc2nc(NC(=O)OCC)sc2c1`, the growth falls from 39.9% to 12.4%.

Going from `COC(=O)/C(Br)=C/c1c[nH]c2ccc(Br)cc12` to `CCOC(=O)c1cc(C(=O)c2ccc(Br)cc2)n2cc(C)cc(C)c12`, the growth rises from 23.4% to 83.9%.

First: C#CCCCCCCC[C@@H]1OC(=O)[C@H]([C@@H](C)CC)NC(=O)[C@@H]([C@@H](C)CC)NC(=O)CC(=O)[C@@H]1C
Second: CCCCCCCCCCCCCCCCCC1=NCCN1CCNC(C)=O
The growth of the first is higher: 93% for the first, 40.3% for the second.

Going from `COC(=O)C(C)[C@H]1CC[C@@H]2[C@]1(C)CC=C1[C@]23C=C[C@]2(C[C@@H](OC(C)=O)CC[C@]12C)C(C(=O)OC)C3C(=O)OC` (stereo not given in full) to `CC(=O)OCC1O[C@@H](OC(C)=O)[C@@H](NC(=O)NS(=O)(=O)c2ccccc2)C(OC(C)=O)[C@@H]1OC(C)=O` (stereo not given in full), the growth rises from 74.4% to 97%.

Going from `Cc1nc2c(nnn2-c2ccccc2)c2nc(-c3ccccc3)oc(=O)c12` to `NC(=O)c1c(Nc2ccccc2)nn2cc(-c3nc4ccccc4s3)c(N)nc12`, the growth falls from 111% to 99.2%.

Going from `CC(O)C(N)=O` (stereo not given) to `NC(=O)CC(NC(=O)COc1ccc(Cl)cc1Cl)C(=O)O` (stereo not given), the growth rises from 102% to 105%.

Compared with `Nc1nc2c(c3cnccc13)C(c1cccc(Cl)c1)Cc1cnccc1-2` (stereo not given), `COc1cc2ncnc(-n3ncc4cc(NC(=O)Nc5ccc(Cl)c(Cl)c5)ccc43)c2cc1OC` is higher in growth: 13.3% for the first, 22.3% for the second.

First: CCOC(=O)c1ccc2n1CCCc1cnc(NC(C)=O)nc1-2
Second: CC(C)OC(=O)c1ccc2n1CCCc1cnc(Nc3ccccc3)nc1-2
The growth of the first is higher: 93.9% for the first, 72.3% for the second.

Compared with `Clc1ccc(N/N=C(/c2ccccc2)c2ccccn2)nc1`, `CC(=O)/C(=C/c1ccc(-c2ccccc2)cc1)C(=O)c1ccccc1` is higher in growth: 14.2% for the first, 38.6% for the second.

Compared with `COc1ccc(-n2nnnc2-c2cn[nH]c2C(F)(F)F)cc1`, `CCOC(=O)C1=C(C(F)(F)F)NC(=S)NC1CN1C(=O)c2ccccc2C1=O` (stereo not given) is lower in growth: 98.3% for the first, 40.7% for the second.

First: CCOC(=O)c1c(C)oc2ncnc(Nc3ccc(C(=O)NCCc4ccccc4)cc3)c12
Second: O=C(/C=C/c1ccc(Br)cc1)c1ccccc1
The growth of the first is lower: 81% for the first, 81.6% for the second.

Going from `Cc1nc(NC(=O)NC2CCCCC2)sc1C(=O)NN` to `CC(=O)NNC(=O)c1sc(NC(C)=O)nc1C`, the growth falls from 112% to 88.1%.

Going from `Cc1c(O)c(N=Nc2ccc(C(=O)O)c(O)c2)c2ccccc2c1O` to `COC(=O)c1ccc(C(=Nc2ccc(N(C)C(=O)CN3CCN(C)CC3)cc2)c2c(O)[nH]c3ccc(C(=O)OC)cc23)cc1`, the growth falls from 112% to 12.3%.

Going from `COc1cccc(Cn2cc3c(c2)-c2oncc2CC3)c1` to `COc1cc(Cn2ccc3c2-c2oncc2CC3)cc(OC)c1`, the growth rises from 15.2% to 30.1%.

Going from `COc1ccc(C2C3(C#N)C(N)=NC(=C(C#N)C#N)C23C#N)cc1OC` (stereo not given) to `COc1cc(N)c2nccc(C)c2c1OC`, the growth rises from 92.3% to 101%.

In the case of `CC(C)(C)c1ccc([I+]c2ccc(C(C)(C)C)cc2)cc1`, the growth is reported as 9.22% (active).
For `COC(=O)c1ccc2[nH]c(O)c(C(=Nc3ccc(N(C)C(=O)CN4CCN(C)CC4)cc3)c3cccc(OC)c3)c2c1`, the growth was 7.19% (active).
With `COC(=O)c1ccc2[nH]c(O)c(C(=Nc3ccc(N(C)C(=O)CN4CCN(C)CC4)cc3)c3ccc(C)cc3)c2c1` the growth was 1.57% (active).
With `N=C(N)c1ccc(-c2ccc(-c3ccc(F)cc3)s2)cc1` the growth was -62% (active).
For `COc1ccc2c(c1)/C(=C/c1c(-c3cc(OC)c(OC)c(OC)c3)nc3sccn13)C(=O)N2`, the growth was -43.3% (active).
In the case of `CCCCCCCCCCCCCCCC[n+]1cccc(C#N)c1`, the growth is reported as -26% (active).
For `COc1cccc2c1nc1cccc(OC)c1[n+]2[O-]`, the growth was 3.09% (active).
For `CCOC(=O)NNc1[nH]c(-c2ccc(OC)cc2)cc1C#N`, the growth was 7.58% (active).
